Hit rate of the full screen: of about 62,000 compounds, about 95 (0.2%) were called active.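 How the source made its calls: active means inhibition above 20% in each of the two mixture wells holding the compound; inactive means inhibition of 20% or less in either well.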 The sample as a whole holds a higher share of actives than the screen did.
The compounds below were run against Cathepsin G (Homo sapiens) (UniProt P08311) (assay: blockers of neutrophil cathepsin G protease – biochemical, pooled compound mixtures, AMC fluorescence, primary screen (AID 581;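 further: 0% = enzyme control without mixture and 100% = blank lacking enzyme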)). Settings: purified enzyme, AMC-tetrapeptide fluorescence, hits give high values, screened at 5 µM (by protocol).
Chain of Cathepsin G (Homo sapiens) (P08311 21-244 limits assumed): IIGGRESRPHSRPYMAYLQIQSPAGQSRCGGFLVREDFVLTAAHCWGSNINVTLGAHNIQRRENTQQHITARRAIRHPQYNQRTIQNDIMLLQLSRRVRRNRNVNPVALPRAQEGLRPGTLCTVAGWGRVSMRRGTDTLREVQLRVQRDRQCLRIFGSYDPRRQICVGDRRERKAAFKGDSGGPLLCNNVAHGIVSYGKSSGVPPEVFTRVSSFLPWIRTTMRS

inhibition, inactive:
O=C(COc1ccccc1Cl)Nn1cnnc1 3.79%
Cc1occc1C(=O)Nc1nnc(-c2ccncc2)s1 39.2%
O=c1ccn(Cc2ccccc2Cl)cc1 -1.12%
Fc1ccc(Br)cc1/C=N/n1cnnc1 -0.86%
Cc1cc(C)nc(N2C(=O)CC(Cc3ccccc3)C2=O)n1 (stereo unspecified) -4.68%
NC(=O)c1ccccc1NC(=O)c1ccccc1F 1.67%
Cc1nc(-c2ccc(NC(=O)c3cccs3)cc2)cs1 8.02%
Cn1c(CC(=O)Nc2ccccc2)nnc1SCC(=O)c1ccccc1 -0.18%
COc1ncnc2c1N=C1CC(C)(C)CC(N)=C1S2 -6.43%
O=c1c2ccccc2[nH]c(=S)n1CCN1CCC(=C(c2ccc(F)cc2)c2ccc(F)cc2)CC1 13.1%
CCOC(=O)N1CCN(CC(=O)c2ccc3c(c2)CCN3)CC1 10.3%
CC(=O)N1C(=O)C2(Nc3ccccc3N2)c2ccccc21 -1.99%
CSc1ccc(-c2c(C#N)c(N)nc3c2c(C)nn3-c2ccccc2)cc1 5.96%
CN(C)c1ccnc2sc3c(=O)n(Cc4ccccc4)cnc3c12 -4.39%
Cn1c(-c2ccc(C(=O)c3ccccc3)s2)nc2ccccc21 2.31%
COc1ccc(Cl)cc1NC(=O)C1CC(=O)N(c2ccc(F)cc2)C1 (stereo unspecified) 8.25%
Cc1cc(C)c(C)c(S(=O)(=O)Nc2ccc(O)cc2)c1C -0.38%
COc1ccc(C2CC(c3ccccc3)Nc3ncnn32)cc1 (stereo unspecified) -0.07%
O=C(CSc1nnc(-c2cccs2)n1Cc1ccco1)c1ccc2c(c1)OCO2 7.29%
Cc1cccc(-n2c(O)c(C=Nc3ccccc3N)c(=O)[nH]c2=O)c1 -2.9%
O=C1Nc2c(Br)cc(Br)cc2C1(O)N1CCOCC1 (stereo unspecified) 1.49%
Cc1cc(N=CC2=C(O)CCCC2=O)no1 14.9%
COc1ccc(-n2c(SCC(=O)OC(C)C)nnc2-c2ccccn2)cc1 7.94%
O=C(Cn1nc(Cc2cccnc2)c2ccccc2c1=O)NCC1COc2ccccc2O1 (stereo unspecified) 8.5%
O=C1CCc2cc(S(=O)(=O)N3CCC(C(=O)NCc4ccccc4Cl)CC3)ccc2N1 11%
COC(=O)c1cc(NC(=O)CN2CCC(C(N)=O)(N3CCCCC3)CC2)cc(C(=O)OC)c1 -6.63%
O=C(Nc1cc(=O)[nH]c2ncnn12)c1ccccc1Cl -3.08%
Cc1ccccc1CSc1nnc(-c2cccnc2)n1N 14.2%
Cc1ccc(S(=O)(=O)N(C)CC(=O)NC2CCCC2)cc1 1.06%
COCCCNC(=O)CCc1nc2cccnc2n1Cc1ccc(OC)cc1 11.7%
Nc1c(C(=O)NCc2ccccc2)nnn1Cc1cccc(Cl)c1 -2.37%
CC(=O)N1CSCC1C(=O)O (stereo unspecified) 10.9%
CCOC(=O)c1csc(NC(=O)c2ccc(S(=O)(=O)N3CCCC3)cc2)n1 -0.28%
CCOC(=O)N1CCN(C(=O)c2ccc(CN(c3ccc(C)c(C)c3)S(C)(=O)=O)cc2)CC1 11.3%
O=C(CCCN1C(=O)CSc2ncccc21)N1CCN(c2cccc(C(F)(F)F)c2)CC1 1.22%
Cc1ccccc1OCCC(=O)Nc1c(C)n(C)n(-c2ccccc2)c1=O 16.9%
CCN1CCN(C(=O)c2ccccc2N(C)S(=O)(=O)c2ccc(C)cc2)CC1 3.35%
Cc1nnc(NC2=NCCCCC2)o1 -1.69%
O=C(c1cnn2ccccc12)N1CCc2ccccc21 10.9%
O=C(CSc1nnc(-c2ccco2)n1CC1CCCO1)c1ccccc1 (stereo unspecified) 10.9%
N#Cc1c(/N=C/N2CCCC2)oc(-c2ccccc2)c1-c1ccccc1 9.67%
O=C(CCN1C(=O)C2C3C=CC(C3)C2C1=O)Nc1ccccc1F (stereo unspecified) 6.93%
CN(C)c1cc(N)c2ccccc2n1 (tested in a mixture with another compound) 2.17%
COc1ccc(OC)c(NC(=O)CN2CCN(C(=O)c3ccco3)CC2)c1 9.79%
O=C(Cn1c(=O)sc2ccccc21)Nc1ccc2c(c1)OCCO2 1.24%
CCOC(=O)c1nnn(-c2nonc2OC)c1-c1ccccc1 -2.37%
